Source: PubChem BioAssay (NCI)
About 83,000 compounds went through this panel and 20% of them were active in at least one assay; those are over-represented in the sample as a whole.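 Treatment: one concentration, 48 hours, 96-well format. Scoring: percent growth, with anything below 10 considered active.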 The source made the active and inactive calls.

Experiments:
Assay in all cases: NCI-60 one-dose screen, 48 h (100 = growth as untreated, 0 = no growth, -100 = all killed)
Conditions in all cases: 10 µM
NCI-H23 lung = test system: NCI-H23 lung
NCI-H226 lung = test system: NCI-H226 lung
NCI-H322M lung = test system: NCI-H322M lung
HOP-62 NSCLC = test system: HOP-62 NSCLC
NCI-H460 lung = test system: NCI-H460 lung
HOP-92 NSCLC = test system: HOP-92 NSCLC
NCI-H522 lung = test system: NCI-H522 lung
A549/ATCC NSCLC = test system: A549/ATCC NSCLC
786-0 renal = test system: 786-0 renal
COLO 205 colon = test system: COLO 205 colon

Measured: growth

CN1CCc2c(sc3ncnc(N/N=C/c4ccc5ccccc5c4)c23)C1
active: NCI-H460 lung 0.259%
inactive: NCI-H23 lung 66.1% | NCI-H226 lung 86.1% | NCI-H322M lung 97% | HOP-62 NSCLC 82% | HOP-92 NSCLC 89.2% | NCI-H522 lung 83.9% | A549/ATCC NSCLC 42.7% | 786-0 renal 51% | COLO 205 colon 36.3%

O=C(CNc1nc(-c2ccccc2)cs1)Nc1cccc(Cl)c1
inactive: NCI-H23 lung 28.4% | NCI-H226 lung 44.8% | NCI-H322M lung 62.3% | HOP-62 NSCLC 46.6% | NCI-H460 lung 44.8% | A549/ATCC NSCLC 38.7% | 786-0 renal 54.6% | COLO 205 colon 40.3%
active: HOP-92 NSCLC -5.42% | NCI-H522 lung 4.23%

CN1CCN(c2ccc(Nc3nc(NCCCNC(=O)C4CCCCC4)c4sccc4n3)cc2)CC1
inactive: NCI-H23 lung 60.3% | NCI-H226 lung 81.6% | NCI-H322M lung 70% | HOP-62 NSCLC 72.4% | NCI-H460 lung 52.9% | HOP-92 NSCLC 25.4% | NCI-H522 lung 79.4% | A549/ATCC NSCLC 59.5% | COLO 205 colon 68.8%
active: 786-0 renal 3.18%

O=c1oc2ccc(-c3ccc(F)cc3F)cc2c(=O)n1-c1ccc(Cl)c(C(F)(F)F)c1
inactive: A549/ATCC NSCLC 15%
active: NCI-H23 lung -42.7% | NCI-H226 lung -18.8% | NCI-H322M lung -2.17% | HOP-62 NSCLC -18.8% | NCI-H460 lung 8.48% | HOP-92 NSCLC -19.4% | NCI-H522 lung -12.6% | 786-0 renal 7.66% | COLO 205 colon -81.3%

N#Cc1c(NC(=O)c2ccc(C(O)(C(F)(F)F)C(F)(F)F)cc2)sc2c1CCC(=O)C2
inactive: NCI-H322M lung 19.1%
active: NCI-H23 lung -81% | NCI-H226 lung -57.2% | HOP-62 NSCLC -17% | NCI-H460 lung 7.12% | HOP-92 NSCLC -55.7% | NCI-H522 lung -71.2% | A549/ATCC NSCLC 9.39% | 786-0 renal -47.7% | COLO 205 colon -89.3%

Cc1cc(C)nc(NS(=O)(=O)c2ccc(N/C(N)=N/c3nccc(-c4ccccc4)n3)cc2)n1
inactive: NCI-H23 lung 57.1% | NCI-H226 lung 49.6% | NCI-H322M lung 75.6% | HOP-62 NSCLC 70.3% | NCI-H460 lung 76.3% | HOP-92 NSCLC 43.6% | NCI-H522 lung 76.2% | A549/ATCC NSCLC 63% | 786-0 renal 72.1% | COLO 205 colon 91.1%

OCc1[nH]nc2cc(Nc3ncc4ccc(Br)c(OC5CCC(O)CC5)c4n3)ccc12 (stereo not given)
inactive: HOP-92 NSCLC 20.9%
active: NCI-H23 lung -88.8% | NCI-H226 lung -2.72% | NCI-H322M lung -17.9% | HOP-62 NSCLC 0.469% | NCI-H460 lung 2.31% | NCI-H522 lung -31.2% | A549/ATCC NSCLC 4.04% | 786-0 renal -26% | COLO 205 colon -76.9%

CC(C)C(=O)Nc1ccc(C(=O)NC(=S)Nc2ccc(C(=O)O)cc2)cc1
inactive: NCI-H23 lung 101% | NCI-H226 lung 95.6% | NCI-H322M lung 105% | HOP-62 NSCLC 102% | NCI-H460 lung 102% | HOP-92 NSCLC 108% | NCI-H522 lung 90.6% | A549/ATCC NSCLC 110% | 786-0 renal 102% | COLO 205 colon 105%

O=C(N/N=C/c1ccc(B(O)O)o1)c1[nH]c2ccc(Br)cc2c1-c1ccccc1
inactive: NCI-H23 lung 24% | NCI-H226 lung 38.2% | NCI-H322M lung 61.2% | HOP-62 NSCLC 44.3% | NCI-H460 lung 11% | HOP-92 NSCLC 58.9% | A549/ATCC NSCLC 31.1% | 786-0 renal 41.6%
active: NCI-H522 lung -51% | COLO 205 colon -43.2%

CC1=C2C(=C[C@@](C)(CO)[C@@H]2O)/C(=N\N)[C@](C)(O)C12CC2
active: NCI-H23 lung -77.8% | NCI-H226 lung -41.2% | NCI-H322M lung -11.9% | HOP-62 NSCLC -27% | NCI-H460 lung -6.47% | HOP-92 NSCLC -22.6% | NCI-H522 lung -62.4% | A549/ATCC NSCLC 5.73% | 786-0 renal 6.59% | COLO 205 colon -79.4%

CC(C)C1=C[C@@]23CC[C@@H]4[C@](C)(CCC[C@]4(C)C(=O)NCc4ccccc4)[C@H]2C[C@@H]1[C@H]1C(=O)OC(=O)[C@H]13
inactive: NCI-H23 lung 23% | NCI-H226 lung 76.1% | NCI-H322M lung 102% | HOP-62 NSCLC 57.2% | NCI-H460 lung 17.6% | HOP-92 NSCLC 64.7% | NCI-H522 lung 17% | A549/ATCC NSCLC 33.7% | 786-0 renal 70.5% | COLO 205 colon 79.6%

C=C1CCC2C3(C)COC(c4c(F)cccc4F)OC3CCC2(C)C1CC(O)C1=CCOC1=O (stereo not given)
inactive: NCI-H23 lung 83.5% | NCI-H226 lung 79.3% | NCI-H322M lung 108% | HOP-62 NSCLC 86% | NCI-H460 lung 89.2% | HOP-92 NSCLC 55.4% | A549/ATCC NSCLC 71.9% | 786-0 renal 19.1% | COLO 205 colon 42.4%
active: NCI-H522 lung -33.8%

Cc1nc2c(cnn2-c2ccccc2)c(=O)n1-c1ccc(NC(=O)c2ccc(F)cc2)cc1
inactive: NCI-H23 lung 50.2% | NCI-H226 lung 56.2% | NCI-H322M lung 86.1% | HOP-62 NSCLC 64.6% | NCI-H460 lung 54.4% | HOP-92 NSCLC 85.2% | NCI-H522 lung 63.9% | A549/ATCC NSCLC 54.6% | 786-0 renal 82.5% | COLO 205 colon 62.3%

O=C(CSc1ccc(-c2ccc(Cl)cc2)nn1)Nc1ccc(Cl)c(C(F)(F)F)c1
inactive: NCI-H23 lung 73.6% | NCI-H226 lung 76.1% | NCI-H322M lung 89.1% | HOP-62 NSCLC 57.4% | NCI-H460 lung 98.6% | HOP-92 NSCLC 75.8% | NCI-H522 lung 55.1% | A549/ATCC NSCLC 70.5% | 786-0 renal 80.6% | COLO 205 colon 74.8%

COc1ccc(NC(=O)Nc2ccc(OCC(=O)N=Nc3c(O)[nH]c4ccc([N+](=O)[O-])cc34)cc2)cc1
inactive: NCI-H23 lung 59.5% | NCI-H226 lung 62.7% | NCI-H322M lung 91.2% | HOP-62 NSCLC 40.7% | NCI-H460 lung 74% | HOP-92 NSCLC 53.5% | A549/ATCC NSCLC 99% | 786-0 renal 73.1% | COLO 205 colon 112%
active: NCI-H522 lung 0.434%

CCCCCCCCCCCCCCCCCCCC(=O)NCCc1c[nH]c2ccc(OC(=O)CCCC(=O)OCCOOCCOOCCOOCCOOCCOOCCOOCCOOCCOOCCOOCCOOCCOOCCOC)cc12
inactive: NCI-H23 lung 59.7% | NCI-H226 lung 52.9% | NCI-H322M lung 109% | HOP-62 NSCLC 120% | NCI-H460 lung 50.4% | HOP-92 NSCLC 74.7% | A549/ATCC NSCLC 42.3% | 786-0 renal 83.9% | COLO 205 colon 117%
active: NCI-H522 lung -82.9%

COc1cc2c3c(n(CCCN4CCOCC4)c(=O)c2cc1OC)-c1nc2c(cc1C3=O)OCO2
active: NCI-H23 lung 4.12% | NCI-H226 lung 6.34% | HOP-62 NSCLC -12.4% | NCI-H460 lung -15.4% | HOP-92 NSCLC -2.4% | 786-0 renal -6.02%
inactive: NCI-H322M lung 41% | NCI-H522 lung 39.9% | A549/ATCC NSCLC 19% | COLO 205 colon 13%

CCN1CCN(c2ccc(NC(=O)Nc3ccc(-c4cc(C(=O)NC)c5ncccc5n4)cc3)cc2C(F)(F)F)CC1
active: NCI-H23 lung -99% | NCI-H226 lung -61.9% | NCI-H322M lung -100% | HOP-62 NSCLC -92.2% | NCI-H460 lung -100% | HOP-92 NSCLC -81.8% | NCI-H522 lung -93.3% | A549/ATCC NSCLC -88.4% | 786-0 renal -100% | COLO 205 colon -76.3%

O=C(Nc1ccc(F)c(Cl)c1)c1cc(-c2ccc(F)cc2F)ccc1O
active: NCI-H23 lung -46.9% | NCI-H226 lung -23.4% | NCI-H322M lung 2.57% | HOP-62 NSCLC -13% | NCI-H460 lung 0.118% | HOP-92 NSCLC -20.6% | NCI-H522 lung -15% | A549/ATCC NSCLC 9.32% | 786-0 renal 9.93% | COLO 205 colon 4.58%

O=C1CCC(N2Cc3cc(NC(=O)COc4ccccc4)ccc3C2=O)C(=O)N1 (stereo not given)
active: HOP-92 NSCLC -0.508%
inactive: NCI-H23 lung 101% | NCI-H226 lung 48.1% | NCI-H322M lung 80.3% | HOP-62 NSCLC 65.7% | NCI-H460 lung 113% | NCI-H522 lung 91% | A549/ATCC NSCLC 85% | 786-0 renal 71.8% | COLO 205 colon 74.6%

O=C(O)CCCCCCCCCCN1C(=O)/C(=C/c2cnc(-c3ccccc3)s2)SC1=S
inactive: NCI-H23 lung 55.9% | NCI-H226 lung 103% | NCI-H322M lung 80.6% | HOP-62 NSCLC 115% | NCI-H460 lung 29.6% | HOP-92 NSCLC 52.1% | NCI-H522 lung 38.2% | A549/ATCC NSCLC 46.1% | 786-0 renal 79.3% | COLO 205 colon 141%

COc1cc(/C=C/C(=O)c2cc(OC)c(OC)c(OC)c2)ccc1Oc1nc(Nc2ccc(F)cc2)nc(N(C)C)n1
inactive: NCI-H226 lung 17.9%
active: NCI-H23 lung -23.7% | NCI-H322M lung 9.59% | HOP-62 NSCLC -44.5% | NCI-H460 lung -23% | HOP-92 NSCLC -42.3% | NCI-H522 lung -82.7% | A549/ATCC NSCLC -48.3% | 786-0 renal -94.1% | COLO 205 colon 7.64%

Nc1nc(-c2ccccc2)cs1
inactive: NCI-H23 lung 42% | NCI-H226 lung 63.4% | NCI-H322M lung 99.4% | HOP-62 NSCLC 52% | NCI-H460 lung 73.2% | HOP-92 NSCLC 60.9% | A549/ATCC NSCLC 55.7% | 786-0 renal 93.7% | COLO 205 colon 108%
active: NCI-H522 lung -4.11%

N#Cc1c(-c2ccc(Cl)cc2)cc(-c2ccccc2)nc1OCc1ccccc1
inactive: NCI-H23 lung 76.7% | NCI-H226 lung 74.7% | NCI-H322M lung 96.6% | HOP-62 NSCLC 84.9% | NCI-H460 lung 51.9% | HOP-92 NSCLC 90.8% | NCI-H522 lung 69.3% | A549/ATCC NSCLC 73.8% | 786-0 renal 107% | COLO 205 colon 106%
